Eight molecules from PubChem BioAssay (NCI) can be followed below.

The panel holds about 79,000 compounds, 15% with a hit somewhere; the sample as a whole holds those more often. A number with no mark means an inactive call. Activity calls are given as the source filed them. No stated cut-off is given here; in the data, active means growth inhibition above about 70%; inactive means the rest.

This test in a line: NCI Yeast Anticancer Drug Screen. Data for the mgt1 strain (AID 153). To be noted: S. cerevisiae mgt1 mutant growth inhibition, hits give high values. As for the experimental part:
Growth inhibition of yeast strains with defined genetic alterations is measured as a screen for potential anti-cancer activity. Selected strains with alterations in DNA damage repair or cell cycle control were exposed to compounds and growth inhibition was measured relative to vehicle treated controls. The strain used in this assay is mgt1

As to `Cc1ccccc1N=C(NO)c1ccccc1`, the growth inhibition is 0% (at 1.2 µM); -4% (at 3.7 µM); -4% (at 11.0 µM); 30% (at 33.0 µM); 95% (active) (at 100.0 µM).
On to `O=c1ccc(=O)n(-c2ccccc2)[nH]1`, for which the growth inhibition is, setting by setting: (at 1.2 µM) 0%; (at 3.7 µM) 19%; (at 11.0 µM) 35%; (at 33.0 µM) 70% (active); (at 100.0 µM) 97% (active).
For `O=C(CSC(=S)N1CCCCC1)Nc1nc2c(s1)CCCC2`, in that order: -8%, -7%, -16%, 17% and 85% (active).
Taken in the same sequence, the figures for `O=c1c2ccccc2nc(-c2ccccc2)n1O` were 31%, 26%, 92% (active), 98% (active) and 97% (active).
Taken in the same sequence, the figures for `Oc1cccc2cc(Cl)cnc12` were -18%, -22%, 3%, 97% (active) and 98% (active).
Regarding `C[C@@](O)(/C=C/[C@H]1CC=CC(=O)O1)[C@@H](C[C@@H](O)\C=C/C=C\C=C\CO)OP(=O)(O)O`, the growth inhibition was 33% (at 1.2 µM); 28% (at 3.7 µM); 33% (at 11.0 µM); 51% (at 33.0 µM); 86% (active) (at 100.0 µM).
As to `CCOC1Oc2ccccc2-c2nc(N)ncc21` (stereo not given), the growth inhibition was -2% (at 1.2 µM); 10% (at 3.7 µM); 4% (at 11.0 µM); 9% (at 33.0 µM); 6% (at 100.0 µM).
On to `Cc1ccc(CC2(OCCN(C)C)CCC(C(C)(C)C)CC2)cc1` (stereo not given), for which the growth inhibition is, setting by setting: (at 1.2 µM) 14%; (at 3.7 µM) 12%; (at 11.0 µM) 21%; (at 33.0 µM) 84% (active); (at 100.0 µM) 99% (active).
